High-throughput results as filed in PubChem.
An excerpt weighted towards active compounds, which were near 21% of everything screened.
Pf growth 48h: P. falciparum growth inhibition at 48 hours (one generation); hit rate 5.9% among 310,000; Potency, µM (titrated, usually from 28.7 µM), inactives show top-dose activity change, negative = inhibition, actives largely listed as inhibitors; P. falciparum luciferase growth in erythrocytes, 48 h; further: potency means the concentration at half of the fitted maximal effect; on the % scale 0 is the no-effect control and ±100 the full control effect
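In quantitative HTS format, infected erythrocytes bearing luciferase-reporter parasites were treated for a single generation at 37 C. Luminescence after adding detection reagent served as the growth measure.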
Shiga inhibitor: inhibitors of Shiga toxin in Vero cells. Vero cells, Shiga toxin protein synthesis inhibition reporter. inhibition, % at 38.7 µM. hit rate 9.2% among 290,000; in the data active means inhibition mostly above about 28%, no sharp cut-off; inactive means mostly below about 43%; further: 0% is about no effect
Sm TGR inh: S. mansoni TGR enzyme inhibition; hit rate 3% among 360,000; purified TGR, DTNB reduction, TNB absorbance 405 nm; Potency, µM (top dose mostly 114 µM), without a hit: at the highest dose activity change, negative = inhibition, hits mostly inhibitors; Q962Y6; AID 485364; further: potency means the concentration at half of the fitted maximal effect; on the % scale 0 is the no-effect control and ±100 the full control effect; nearly all actives have a fitted effect of over 60% in size
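First, TGR (20 nM dispensed) and NADPH were mixed with compound. Second, a 15 min room-temperature incubation followed. Third, further NADPH and then DTNB were added to start the reaction. Finally, TNB absorbance was monitored kinetically.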
Pf growth 96h: P. falciparum growth inhibition at 96 hours; Potency, µM (highest dose often 28.7 µM), inactives show at the top dose activity change, negative = inhibition, hits mostly inhibitors; AID 504834; P. falciparum luciferase reporter growth, 96 h; hit rate 6.9% among 320,000; further: potency means the concentration at half of the fitted maximal effect; on the % scale 0 is the no-effect control and ±100 the full control effect
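Compounds incubated with erythrocytes infected by luciferase-expressing P. falciparum (2% hematocrit, 0.05% parasitemia final) for 96 hours, 37 C in 5% CO2. Growth inhibition scored as decreased luciferase luminescence.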
CHX counter: counter-screen for Shiga toxin inhibitors: cycloheximide protein synthesis inhibition. cell reporter, cycloheximide protein synthesis inhibition counterscreen. max response, %. hit rate 12% among 300,000. AID 2314; in the data active means max response mostly above about 13%, no sharp cut-off; inactive means mostly below about 14%; further: read at 38.3 µM for the half of the compounds with a filed dose; 0% is about no effect
NS1 function inh: blocks influenza NS1 protein function. Potency, µM (top dose mostly 46.1 µM), without a hit: at the top dose activity, positive = more growth. hit rate 0.4% among 270,000; calls by dose curve; further: potency means the concentration at half of the fitted maximal effect; actives are rising curves; nearly all actives have a fitted effect of over 50% in size
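A cell-based growth assay was used: compounds that relieve NS1-induced slow growth of budding yeast raise OD600. Assay medium was yeast nitrogen base with ammonium sulphate and -URA supplement, pH 6.0, with 2% galactose.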
Active calls of the source: *; i = inactive; u = inconclusive; x = no result shown. Unless noted, the call rests on the fitted dose curve; in most records, active means well fitted curve in the direction sought with a large enough effect; inconclusive means small, poorly fitted or top-dose-only effect, or another doubt; inactive means no such curve, though single readings can be large; an effect the other way counts as inactive or inconclusive.

SMILES	Pf growth 48h	Shiga inhibitor	Sm TGR inh	Pf growth 96h	CHX counter	NS1 function inh
Cc1cnc(C(=O)Nc2ccc(-n3cnnn3)cc2)cn1	25%	9	2%	u	-2	0%
CCCCCCSc1cccc(-c2nc3cc(C)ccn3c2NC2CCCCC2)c1	9.3µM*	x	1%	u	x	x
COP(=S)(OC)Oc1ccc(S(=O)(=O)N(C)C)cc1	-2%	x	x	-1%	x	x
c1ccc(CSc2ccc(-c3cccnc3)nn2)cc1	116%	98*	-8%	-15%	32*	x
CS(=O)(=O)c1cccc(C(=O)Nc2ccc(S(=O)(=O)N3CCCCC3)cc2)c1	u	x	-5%	9.3µM*	x	x
CCOC(=O)c1cc(NC(=O)c2ccccc2)c(=O)oc1C(F)(F)F	u	16	-24%	-18%	27*	x
COC(=O)CSc1nnc(CNC(=O)c2ccc(S(=O)(=O)N3CCCCC3)cc2)n1C	6%	-19	4%	1.5µM*	-3	-4%
CC1S/C(=N/N=C2CCC(C(C)(C)C)CC2)NC1=O (stereo not given)	0%	25	8%	13%	26*	-3%
COc1cc(/C=C2\SC(N3CCC(C)CC3)=NC2=O)ccc1O	u	15	-6%	-16%	42*	-10%
CSC1=N/C(=C\c2ccc(C)s2)C(=O)S1	-1%	3	3%	u	6	-14%
O=C(NNC(=O)c1cccs1)c1cccc(F)c1	33%	-3	-8%	u	-3	-7%
NC(=O)C1CCN(c2nc(-c3ccccc3C(F)(F)F)cs2)CC1	14%	x	-1%	-7%	x	x
C/C=C(\C)C(=O)OC1c2c(ccc3ccc(=O)oc23)OC(C)(C)C1OC(C)=O (stereo not given)	8.3µM*	-2	-25%	u	-2	-3%
COc1ccc(/C=N/OCC(=O)NC(c2ccccc2)c2ccccc2)c(OC)c1	u	-5	0%	u	-4	-29%
CCOC(=O)Cn1nc(Cc2ccccc2)c2ccccc2c1=O	u	19	-6%	u	-3	-15%
CCOc1ccc(/C=N/NC2=NCCCCC2)cc1	30%	27*	1%	17%	19*	x
CCN(CC)Cc1c[nH]c2ccccc12	u	59	u	8.3µM*	28	-9%
CCOC(=O)c1c(C)[nH]c(C(=O)C(Cc2ccccc2)N(C)C)c1C (stereo not given)	u	34	-11%	x	20*	13%
COC(=O)c1ccccc1NC(=O)c1onc(C)c1Cl	31%	-6	-2%	5.2µM*	0	0%
CN1CCN(c2ccccc2NC(=O)c2ccc3c(c2)OCCO3)CC1	9%	11	2%	25%	-1	-6%
Clc1ccc(OCCn2cnc3ccccc32)cc1	u	23	4%	x	14	-72%
O=C(NCCN1CCOCC1)c1cc2ccccc2o1	x	-3	-1%	u	-4	-9%
Cc1ccc(NC(=O)C2(S(=O)(=O)c3ccc(Cl)cc3)CC2)c(Br)c1	u	6	-1%	u	-2	6%
O=c1c(Cl)c(Nc2cccc(Cl)c2)cnn1-c1nc2ccccc2s1	270%	69*	u	69%	88*	7%
CCn1c(SCC(=O)N2CCCC2)nc2c(c1=O)SCC2	u	-12	-3%	u	6	10%
SMILES	Pf growth 48h	Shiga inhibitor	Sm TGR inh	Pf growth 96h	CHX counter	NS1 function inh
CCC(C(=O)NC1CCCCCC1)n1nc(C)c2c(C)n(-c3ccccc3)nc2c1=O (stereo not given)	u	32	-3%	10µM*	16	2%
COC(=O)c1sccc1-c1ccc(C(=O)Nc2cccnc2)o1	101%	127*	-6%	i	39*	-2%
COc1ccccc1CC(=O)N(Cc1ccccc1)c1ccc(C)cc1	u	15	-14%	9.3µM*	12	-27%
O=C(O/N=C\c1ccc(N2CCCCC2)c([N+](=O)[O-])c1)c1ccc(Cl)cc1Cl	32%	-7	1%	8%	-3	-14%
C=CCc1c(C)nc(SC)nc1Nc1ccc(C(C)=O)cc1	u	82*	u	u	46*	-117%
COc1ccc(-c2cc(C(F)(F)F)n3ncc(C(=O)N(C)Cc4ccccc4)c3n2)cc1	u	16	-2%	u	17	x
CCOC(=O)[C@H]1[C@H]2COc3ccc(Cl)cc3[C@@H]2N2C(=O)CN(Cc3ccc(OC)cc3)C(=O)[C@@]12C	7.4µM*	x	-3%	6.6µM*	x	x
O=C(Nc1ccc(S(=O)(=O)N2CCCCC2)cc1)C1CCCO1 (stereo not given)	-5%	19	u	24%	-2	-8%
